Values joined by “and” are separate entries in the source; they are usually repeats but may differ in a detail not shown here. Equal entries are not always repeated. Out of some 5,500 compounds screened, about 2,000 (36%) were called active. Not shown: some 18% with an inconclusive outcome. No stated cut-off is given here; in the data, active means normalized growth mostly below about 0.91 (no sharp cut-off); inconclusive means no clear call, values can overlap the other calls; inactive means mostly above about 0.92. Some of the results follow.
Test: chemical genetic growth profiling, strain panel (AID 1159580);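 further: tested at 20 µM; growth read once vehicle control cultures reached saturation at 30 °C; 1 = growth at the plate median or of vehicle wells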
Conditions: S. cerevisiae deletion strains, growth OD

Measured: normalized growth

O=c1c(O)c(-c2ccc(O)cc2O)oc2cc(O)cc(O)c12
inactive: locus YAL013W, strain DEP1, stronger effect = lower value 1 | locus YAL021C, strain ccr4, stronger effect = lower value 0.949 | locus YAL026C, strain drs2, stronger effect = lower value 0.973 | locus YAL030W, strain snc1, stronger effect = lower value 0.99 | locus YAL040C, strain CLN3, stronger effect = lower value 1.01 | locus YBL061C, strain skt5, stronger effect = lower value 0.963 | locus YBR009C, strain hhf1, stronger effect = lower value 1 | locus YBR021W, strain FUR4, stronger effect = lower value 1.01 | locus YBR023C, strain chs3, stronger effect = lower value 1.01 | locus YBR171W, strain sec66, stronger effect = lower value 0.983 | locus YBR229C, strain ROT2, stronger effect = lower value 0.988 | locus YBR231C, strain swc5, stronger effect = lower value 0.965 | locus YBR279W, strain paf1, stronger effect = lower value 0.995 | locus YCL011C, strain gbp2, stronger effect = lower value 1 | locus YCL016C, strain dcc1, stronger effect = lower value 0.988 | locus YCL029C, strain bik1, stronger effect = lower value 1.01 | locus YCL061C, strain MRC1 (second series), stronger effect = lower value 0.986 | locus YCL061C, strain MRC1, stronger effect = lower value 0.976 | locus YCL069W, strain vba3, stronger effect = lower value 0.997 | locus YCR088W, strain abp1, stronger effect = lower value 0.991 | locus YDL005C, strain med2, stronger effect = lower value 1.01 | locus YDL035C, strain GPR1, stronger effect = lower value 0.973 | locus YDL040C, strain nat1, stronger effect = lower value 1 | locus YDL074C, strain BRE1, stronger effect = lower value 1 | locus YDL101C, strain DUN1, stronger effect = lower value 1 | locus YDL185W, strain tfp1, stronger effect = lower value 0.976 | locus YDL192W, strain arf1, stronger effect = lower value 0.974 | locus YDR001C, strain nth1, stronger effect = lower value 0.999 | locus YDR101C, strain arx1, stronger effect = lower value 1 | locus YDR137W, strain rgp1, stronger effect = lower value 1 | locus YDR150W, strain NUM1, stronger effect = lower value 0.986 | locus YDR159W, strain sac3, stronger effect = lower value 0.985 | locus YDR162C, strain NBP2, stronger effect = lower value 0.971 | locus YDR195W, strain ref2 0.964 | locus YDR297W, strain sur2, stronger effect = lower value 0.978 | locus YDR318W, strain mcm21, stronger effect = lower value 1.01 | locus YDR334W, strain swr1, stronger effect = lower value 0.956 | locus YDR335W, strain msn5, stronger effect = lower value 0.98 | locus YDR363W, strain ESC2, stronger effect = lower value 0.995 | locus YDR388W, stronger effect = lower value 0.991 | locus YDR392W, strain spt3, stronger effect = lower value 0.99 | locus YDR502C, strain sam2, stronger effect = lower value 1.02 | locus YEL003W, strain gim4, stronger effect = lower value 0.976 | locus YEL037C, strain rad23, stronger effect = lower value 0.989 | locus YEL061C, strain CIN8 (second series), stronger effect = lower value 0.992 | locus YEL061C, strain CIN8, stronger effect = lower value 0.995 | locus YER002W, strain NOP16, stronger effect = lower value 1.03 | locus YER015W, strain faa2, stronger effect = lower value 0.984 | locus YER016W, strain bim1, stronger effect = lower value 1 | locus YER110C, stronger effect = lower value 1.02 | locus YER111C, strain swi4, stronger effect = lower value 0.954 | locus YER155C, strain BEM2 (second series), stronger effect = lower value 0.977 | locus YER155C, strain BEM2, stronger effect = lower value 1.01 | locus YER167W, strain BCK2, stronger effect = lower value 0.996 | locus YFR010W, strain ubp6, stronger effect = lower value 0.916 | locus YGL078C, strain dbp3, stronger effect = lower value 1.01 | locus YGL086W, strain mad1, stronger effect = lower value 1.06 | locus YGL167C, strain pmr1, stronger effect = lower value 0.98 | locus YGL173C, strain kem1, stronger effect = lower value 0.947 | locus YGL227W, strain vid30, stronger effect = lower value 1.01 | locus YGL240W, strain doc1, stronger effect = lower value 1 | locus YGL248W, strain PDE1, stronger effect = lower value 0.966 | locus YGL253W, strain hxk2, stronger effect = lower value 0.994 | locus YGR078C, strain PAC10, stronger effect = lower value 0.97 and 1.01 | locus YGR135W, strain pre9, stronger effect = lower value 0.991 | locus YHR013C, strain ard1, stronger effect = lower value 0.962 | locus YHR027C, strain rpn1, stronger effect = lower value 0.973 | locus YHR030C, strain SLT2, stronger effect = lower value 0.993 and 0.957 | locus YHR079C, strain IRE1 (second series), stronger effect = lower value 1.02 | locus YHR079C, strain IRE1, stronger effect = lower value 0.968 | locus YHR094C, strain hxt1, stronger effect = lower value 1.02 | locus YHR129C, strain ARP1, stronger effect = lower value 0.973 | locus YHR142W, strain chs7, stronger effect = lower value 0.945 | locus YHR200W, strain rpn10, stronger effect = lower value 0.994 | locus YIL066C, strain RNR3, stronger effect = lower value 0.943 | locus YIL073C, strain SPO22, stronger effect = lower value 1.08 | locus YIL125W, strain kgd1, stronger effect = lower value 0.999 | locus YIR030C, strain dcg1, stronger effect = lower value 1.02 | locus YJL092W, strain hpr5, stronger effect = lower value 0.996 | locus YJL095W, strain BCK1 (second series), stronger effect = lower value 0.964 | locus YJL095W, strain BCK1, stronger effect = lower value 0.986 and 0.988 | locus YJL115W, strain asf1, stronger effect = lower value 0.994 | locus YJL129C, strain trk1, stronger effect = lower value 1.02 | locus YJL134W, strain LCB3, stronger effect = lower value 1.02 | locus YJL154C, strain vps35, stronger effect = lower value 1.02 | locus YJL164C, strain tpk1, stronger effect = lower value 0.975 | locus YJL166W, strain qcr8, stronger effect = lower value 0.984 | locus YJL168C, strain set2, stronger effect = lower value 1 | locus YJL187C, strain SWE1 (second series), stronger effect = lower value 0.966 | locus YJR043C, strain POL32, stronger effect = lower value 0.956 | locus YJR066W, strain TOR1, stronger effect = lower value 0.935 | locus YJR075W, strain HOC1, stronger effect = lower value 1.01 | locus YKL009W, strain mrt4, stronger effect = lower value 1.01 | locus YKL068W, stronger effect = lower value 1.01 | locus YKL085W, strain MDH1 (second series), stronger effect = lower value 0.999 | locus YKL085W, strain MDH1, stronger effect = lower value 0.999 | locus YKL160W, strain elf1, stronger effect = lower value 0.989 | locus YKL190W, strain CNB1, stronger effect = lower value 1 | locus YKR001C, strain vps1, stronger effect = lower value 1.01 | locus YKR026C, strain gcn3, stronger effect = lower value 0.975 | locus YKR091W, strain srl3, stronger effect = lower value 0.996 | locus YLL001W, strain dnm1, stronger effect = lower value 0.983 | locus YLL026W, stronger effect = lower value 1 | locus YLL041C, strain sdh2, stronger effect = lower value 0.999 | locus YLR027C, strain aat2, stronger effect = lower value 1.01 | locus YLR039C, strain RIC1, stronger effect = lower value 1.04 | locus YLR058C, strain SHM2, stronger effect = lower value 0.984 | locus YLR102C, strain apc9, stronger effect = lower value 1.01 | locus YLR113W, strain HOG1, stronger effect = lower value 1 | locus YLR221C, strain rsa3, stronger effect = lower value 0.963 | locus YLR258W, strain gsy2, stronger effect = lower value 0.985 | locus YLR262C, strain YPT6 (second series), stronger effect = lower value 0.966 | locus YLR262C, strain YPT6, stronger effect = lower value 1.06 | locus YLR268W, strain sec22, stronger effect = lower value 1.03 | locus YLR320W, strain mms22, stronger effect = lower value 0.959 | locus YLR330W, strain CHS5, stronger effect = lower value 1.01 | locus YLR342W, strain FKS1 (second series), stronger effect = lower value 0.965 | locus YLR342W, strain FKS1, stronger effect = lower value 0.974 | locus YLR357W, strain rsc2, stronger effect = lower value 0.924 | locus YLR370C, strain arc18, stronger effect = lower value 0.988 | locus YLR371W, strain rom2, stronger effect = lower value 0.995 | locus YLR384C, strain iki3, stronger effect = lower value 1 | locus YLR418C, strain cdc73, stronger effect = lower value 1.05 | locus YML016C, strain PPZ1, stronger effect = lower value 0.972 | locus YML032C, strain rad52, stronger effect = lower value 1 | locus YML120C, strain ndi1, stronger effect = lower value 0.994 | locus YML124C, strain tub3, stronger effect = lower value 1.02 | locus YMR058W, strain fet3, stronger effect = lower value 0.932 | locus YMR078C, strain ctf18, stronger effect = lower value 1.03 | locus YMR125W, strain sto1, stronger effect = lower value 1 | locus YMR129W, stronger effect = lower value 1.01 | locus YMR205C, strain PFK2, stronger effect = lower value 0.98 | locus YMR223W, strain ubp8, stronger effect = lower value 0.986 | locus YMR231W, strain pep5, stronger effect = lower value 0.991 | locus YMR263W, strain SAP30, stronger effect = lower value 0.996 and 1.01 | locus YMR307W, strain GAS1, stronger effect = lower value 0.942 | locus YNL067W, strain RPL9B, stronger effect = lower value 1 | locus YNL071W, strain lat1, stronger effect = lower value 1 | locus YNL128W, strain TEP1, stronger effect = lower value 1 | locus YNL175C, strain NOP13, stronger effect = lower value 1.01 | locus YNL183C, strain NPR1, stronger effect = lower value 0.961 | locus YNL197C, strain WHI3, stronger effect = lower value 1.01 | locus YNL209W, strain ssb2, stronger effect = lower value 0.991 | locus YNL224C, strain SQS1, stronger effect = lower value 1.03 | locus YNL233W, strain BNI4, stronger effect = lower value 0.988 | locus YNL248C, strain rpa49, stronger effect = lower value 0.976 | locus YNL250W, strain rad50, stronger effect = lower value 1.01 | locus YNL271C, strain bni1, stronger effect = lower value 0.993 | locus YNL298W, strain CLA4, stronger effect = lower value 1 | locus YNL307C, strain MCK1, stronger effect = lower value 1.02 | locus YNL322C, strain KRE1 (second series), stronger effect = lower value 0.987 | locus YNL322C, strain KRE1, stronger effect = lower value 1 | locus YNR049C, strain mso1, stronger effect = lower value 1 | locus YNR052C, strain pop2, stronger effect = lower value 0.992 | locus YOL006C, strain TOP1, stronger effect = lower value 1.01 | locus YOL012C, strain htz1 0.825 | locus YOL147C, strain pex11, stronger effect = lower value 1.02 | locus YOR001W, strain rrp6, stronger effect = lower value 0.996 | locus YOR061W, strain CKA2, stronger effect = lower value 0.97 | locus YOR069W, strain VPS5, stronger effect = lower value 0.992 | locus YOR070C, strain gyp1, stronger effect = lower value 0.989 | locus YOR080W, strain dia2, stronger effect = lower value 0.994 | locus YOR083W, strain WHI5 (second series), stronger effect = lower value 1.01 | locus YOR083W, strain WHI5, stronger effect = lower value 0.974 | locus YOR106W, strain vam3, stronger effect = lower value 0.931 | locus YOR136W, strain idh2, stronger effect = lower value 1.02 | locus YOR144C, strain elg1, stronger effect = lower value 1.02 | locus YOR184W, strain ser1, stronger effect = lower value 1.01 | locus YOR231W, strain MKK1, stronger effect = lower value 0.988 | locus YOR265W, strain rbl2, stronger effect = lower value 0.991 | locus YOR270C, strain vph1, stronger effect = lower value 0.872 | locus YOR290C, strain snf2, stronger effect = lower value 0.976 | locus YOR316C, strain cot1, stronger effect = lower value 1.01 | locus YPL051W, strain arl3, stronger effect = lower value 0.952 | locus YPL055C, strain LGE1, stronger effect = lower value 1 | locus YPL078C, strain atp4, stronger effect = lower value 0.994 | locus YPL106C, strain sse1, stronger effect = lower value 0.916 | locus YPL240C, strain hsp82, stronger effect = lower value 0.997 | locus YPL241C, strain CIN2, stronger effect = lower value 1 | locus YPL256C, strain CLN2, stronger effect = lower value 0.974 | locus YPR119W, strain clb2, stronger effect = lower value 1.02 | locus YPR141C, strain kar3, stronger effect = lower value 1.01 | locus YPR163C, strain tif3, stronger effect = lower value 1.02 | locus YPR167C, strain met16, stronger effect = lower value 0.995 | strain wtn01, stronger effect = lower value 1.02
active: locus YDR069C, strain doa4, stronger effect = lower value 0.857
